Results taken from PubChem BioAssay AID1159580 (chemical genetic matrix, 2015).
Among all 5,500 compounds or so, about 2,000 (36%) were called active. About 18% were inconclusive and are not listed. Cut-off read from the data, not from the text of the source: active = normalized growth mostly below about 0.91 (no sharp cut-off); inconclusive = no clear call, values can overlap the other calls; inactive = mostly above about 0.92. Some of the results follow.

Assay: chemical genetic growth profiling, strain panel (AID 1159580);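 note: tested at 20 µM; growth read once vehicle control cultures reached saturation at 30 °C; 1 = growth at the plate median or of vehicle wells; lower values mean less growth of the strain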
Details: S. cerevisiae deletion strains, growth OD
[1] = locus YAL013W, strain DEP1, hits give low values
[2] = locus YGR078C, strain PAC10, hits give low values
[3] = locus YMR263W, strain SAP30, hits give low values
[4] = locus YMR307W, strain GAS1, hits give low values
[5] = locus YNL128W, strain TEP1, hits give low values
[6] = locus YNL153C, strain GIM3, hits give low values
[7] = locus YPL055C, strain LGE1, hits give low values

Measured: normalized growth

Nc1ncnc2c1ncn2[C@@H]1O[C@H](C(=O)NC2CC2)[C@H](O)C1O (some centres not stated)
inactive: [1] 1 | locus YAL040C, strain CLN3, hits give low values 0.986 | locus YCL061C, strain MRC1 (second series), hits give low values 1 | locus YER002W, strain NOP16, hits give low values 1 | [2] 1.01 | [3] 0.986 | [4] 1.04 | [5] 0.998 | [6] 1.03 | locus YNL175C, strain NOP13, hits give low values 1 | locus YNL197C, strain WHI3, hits give low values 0.986 | locus YNL224C, strain SQS1, hits give low values 1.01 | locus YOR083W, strain WHI5 (second series), hits give low values 1.01 | [7] 1

O=[N+]([O-])c1ccc(-c2nn[nH]n2)cc1
inactive: [1] 0.992 | locus YBR229C, strain ROT2, hits give low values 0.987 | locus YDL101C, strain DUN1, hits give low values 0.988 | locus YDR150W, strain NUM1, hits give low values 1.01 | locus YEL061C, strain CIN8, hits give low values 1.01 | [2] 0.989 | locus YGR229C, strain SMI1, hits give low values 0.987 | locus YHR030C, strain SLT2, hits give low values 0.955 | locus YHR087W, strain rtc3, hits give low values 0.993 | locus YJR043C, strain POL32, hits give low values 1.01 | locus YJR075W, strain HOC1, hits give low values 0.992 | locus YKL190W, strain CNB1, hits give low values 0.975 | locus YLR039C, strain RIC1, hits give low values 0.968 | locus YLR058C, strain SHM2 (second series), hits give low values 0.984 | locus YLR085C, strain ARP6, hits give low values 1.04 | locus YLR262C, strain YPT6, hits give low values 0.871 | locus YML094W, strain GIM5, hits give low values 1.04 | locus YMR219W, strain ESC1, hits give low values 0.994 | [3] 1.01 | [4] 1.11 | [5] 0.971 | [6] 0.995 | locus YNL298W, strain CLA4 (second series), hits give low values 0.965 | locus YNL322C, strain KRE1, hits give low values 0.99 | locus YNR030W, strain Alg12, hits give low values 0.98 | [7] 0.993 | locus YPL241C, strain CIN2, hits give low values 0.999 | locus YPR135W, strain CTF4, hits give low values 0.967
